Data on four compounds can be found in PubChem BioAssay AID651871 (Sanford-Burnham Center for Chemical Genomics, 2012).

Where “and” joins values, the source holds several entries; their conditions need not be identical. Equal entries are not always repeated.

In the experiment the test system is H9c2. In words: cardiomyocyte survival under oxidative or metabolic stress – cell-based, panel, H9c2 and HL-1, ATP luminescence, set 2, SAR follow-up (AID 651871).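 Also: cells exposed to stressor for 2 h before ATP readout; reference of the scale not given here.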 The following applies: H9c2/HL-1 cardiomyocytes, H2O2 oxidative stress, with H2O2, run 2, at 79 µM (top of the series).
As for `COc1ccc2nc(-c3cc(OC)c(OC)c(OC)c3)cc(C(=O)NCC(=O)Nc3ccc(C(C)=O)cc3)c2c1`, the activity (protection/inhibition) is 122% and 100%.

For `COc1cc(-c2cc(C(=O)Nc3cccc(C(=O)NCc4ccccc4)c3)c3ccccc3n2)cc(OC)c1OC`, the activity (protection/inhibition) amounted to 119%.

On to `COc1ccc2c(c1OC)C(=O)N1c3ccccc3C(=O)N(Cc3cccc(Cl)c3Cl)C21` (centres undefined), for which the activity (protection/inhibition) is 101% and 61%.

On to `CCOC(=O)c1cccc(NC(=O)CNC(=O)c2cc(-c3cc(OC)c(OC)c(OC)c3)nc3ccccc23)c1`, for which the activity (protection/inhibition) came out at 114%.
